SMILES strings stand for the structures. About 83,000 compounds went through this panel and 20% of them were active in at least one assay; those are over-represented in the sample as a whole.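 In brief: 96-well plates, 48 h treatment, single concentration, percent growth endpoint.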 Values without a mark were called inactive. The source made the active and inactive calls. How the source made its calls: active means growth percent below 10; inactive means the rest.

The assay relates to 786-0 renal. As to the kind of experiment: NCI-60 one-dose screen, 48 h (100 = growth as untreated, 0 = no growth, -100 = all killed). The note with it: 10 µM unless noted.
Take `COc1ccc(-c2nnc(SCC(=O)Nc3ccc(C(=O)/C=C/c4cc(OC)c(OC)c(OC)c4)cc3)n2-c2ccccc2)cc1OC`: the growth is -54.9% [100 µM] (active).

Take `COc1ccc2cn3c4ccc(O)cc4[nH]c(=O)c3c2c1`: the growth was 24.1%.

On to `COc1ccc(/C=N/c2cc(C(C)(C)C)nn2-c2ccccc2)cc1`, for which the growth was 93.7%.

Turning to `CCCCCCCCCCC1OC(C)CC(C)O1` (configuration not stated), the growth is 93.4%.

`S=C(N/N=C/c1cc(Cl)cc(Cl)c1)NC12CC3CC(CC(C3)C1)C2`: the growth was 71%.

As for `CCOC1=C(Cl)C(=O)C(OCC)=C(Cl)C1=O`, the growth is 97.9%.

In the case of `COC(=O)/C=C1/CCCCC1(C)C(=O)OC` (configuration not stated), the growth is 96.4%.

Consider `CCCCCCCCCCC(C[N+](C)(C)C/C=C/c1ccccc1)C(O)c1ccccc1` (configuration not stated), for which the growth is -5.14% (active).

On to `C=CC1CN2CCC1CC2C(O)c1ccnc2ccc(OC)cc12` (configuration not stated), for which the growth is 92%.

In the case of `CC(=O)c1ccc2c(c1)c1ccccc1n2C`, the growth was 96.6%.

In the case of `CC(=O)Nc1nc(C)c(C(=O)NNS(=O)(=O)c2ccccc2)s1`, the growth is 92.6%.

`Cc1cc2cn3c4ccc(O)cc4nc(N)c3c2cc1C`: the growth was 13.5%.

Take `COc1cc(-c2nn(-c3ccc(NC(=O)Nc4ccc(Cl)c(Cl)c4)cc3)cc2-c2ccncc2)ccc1Cl`: the growth is 4.3% (active).

In the case of `CCOC(=O)c1sc(NS(=O)(=O)c2ccccc2)nc1C`, the growth was 89.4%.

Regarding `Clc1ccc(I)c2ccccc12`, the growth was 93.4%.

As for `N#Cc1c2cccnc2c2nnc3cc(Cl)c(Cl)cc3n12`, the growth is 81.2%.

`COc1ccc(C(=O)NCCNc2nccc(-c3c(-c4ccc(F)cc4)nc4sccn34)n2)cc1`: the growth is 48.9%.

The record behind these values is PubChem BioAssay (NCI).
